Our source for the Potency values is PubChem BioAssay (Tox21).

Assay [1] is described as follows: qHTS RealTime-Glo MT Cell Viability Assay in HEK293 cells - 0 hour (AID 1224880). Also: top concentration of the series differs between compounds; nearly all actives have a fitted effect of over 45% in size. An outline of the steps:
(§1)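 Luminescence readout at each listed time point; HEK293, 600 cells/well, RealTime-Glo MT reagent added with cells; compounds pinned (23 nL in DMSO) after 5 h at 37 C; continuous culture at 37 C.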
In general terms: qHTS replaces the single test concentration by a dilution series.

Assay [2] can be described thus: A CellTox Green Cytotoxicity Assay to monitor cytotoxicity in HEK293 cells - 32 hour (AID 1224881). Also: nearly all actives have a fitted effect of over 40% in size. Also: potency is read from the fitted curve at half-maximal effect. An outline of the steps: (§2)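 Read-out: fluorescence of a cell-impermeant cyanine dye staining DNA of dead cells, proportional to cytotoxicity. HEK293, 600 cells/well with reagent, compound (23 nL DMSO) added after 5 h; reads at 0, 8, 16, 24, 32, 40 h.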
The nature of assay [3]: A CellTox Green Cytotoxicity Assay to monitor cytotoxicity in HepG2 cells - 0 hour (AID 1224882). Also: nearly all actives have a fitted effect of over 35% in size. The method in brief:
(§3)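 HepG2, 600 cells/well premixed w/ CellTox Green; 5 h settle, 37 C/5% CO2; pintool cpd add (DMSO); 37 C, 40 h; fluorescence read at 0, 8, 16, 24, 32, 40 h.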

The nature of assay [4]: A CellTox Green Cytotoxicity Assay to monitor cytotoxicity in HepG2 cells - 32 hour (AID 1224883). Also: nearly all actives have a fitted effect of over 50% in size. Also: potency is read from the fitted curve at half-maximal effect. The method in brief:
as §3

The nature of assay [5]: A CellTox Green Cytotoxicity Assay to monitor cytotoxicity in HEK293 cells - 8 hour (AID 1224884). Also: nearly all actives have a fitted effect of over 35% in size. Also: potency is read from the fitted curve at half-maximal effect. The method in brief:
as §2

Assay [6] can be described thus: qHTS RealTime-Glo MT Cell Viability Assay in HepG2 cells - 16 hour (AID 1224885). Also: nearly all actives have a fitted effect of over 50% in size. Also: potency is read from the fitted curve at half-maximal effect. An outline of the steps: (§4)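 HepG2 suspension premixed with RealTime-Glo reagents is plated at 600 cells per well and left 5 h at 37 C/5% CO2. Compounds in DMSO then go in, and bioluminescence reflecting viable cell number is recorded over 40 h.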
Assay [7] in a line: qHTS RealTime-Glo MT Cell Viability Assay in HEK293 cells - 24 hour (AID 1224886). Also: nearly all actives have a fitted effect of over 50% in size. Also: potency is read from the fitted curve at half-maximal effect. An outline of the steps:
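Reads taken at 0, 8, 16, 24, 32 and 40 h from the same wells. HEK293 cells (600/well) carried RealTime-Glo reagents from seeding, with compound added after a 5 h settle at 37 C.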

Assay [8] in a line: qHTS RealTime-Glo MT Cell Viability Assay in HEK293 cells - 8 hour (AID 1224887). Also: nearly all actives have a fitted effect of over 50% in size. Also: potency is read from the fitted curve at half-maximal effect. The method in brief:
as §1

A short description of assay [9]: A CellTox Green Cytotoxicity Assay to monitor cytotoxicity in HEK293 cells - 16 hour (AID 1224888). Also: nearly all actives have a fitted effect of over 35% in size. Also: potency is read from the fitted curve at half-maximal effect. The method in brief: as §2
A short description of assay [10]: qHTS RealTime-Glo MT Cell Viability Assay in HepG2 cells - 0 hour (AID 1224889). Also: nearly all actives have a fitted effect of over 50% in size. An outline of the steps: as §4

Molecules are shown by their SMILES. Results filed as inconclusive are left out. Activity calls are given as the source filed them. Calls follow the shape of the dose curve; as a rule, active = well fitted curve in the direction sought with a large enough effect in the repeat runs; inconclusive = weak or mixed curves; inactive = no such curve, though single readings can be large; an effect the other way counts as inactive or inconclusive.

For the molecule `CC(C)CCCC(=O)O`, the Potency entry in assay [1], in assay [2], in [3], in [4], in assay [5] and in [6] was “inactive” throughout. Moreover, the Potency entry in assay [7], in assay [8] and in assay [9] was “inactive” in each case.
Turning to `CCOC(=O)[C@@H](C)Oc1ccc(Oc2nc3ccc(Cl)cc3o2)cc1`, the Potency result in assay [1], in [2], in assay [3], in [4], in assay [5] and in assay [9] was “inactive” each time. Moreover, the Potency in assay [6] was 8.71 µM (active); in [7], 21.9 µM (active); in assay [8], 21.9 µM (active).
In the case of `Cc1cnc(C)c(C)n1`, the Potency entry in assay [1], in [2], in assay [3], in assay [4], in assay [6] and in assay [7] was “inactive” each time. Moreover, the Potency result in assay [8] is “inactive”. The Potency in [5] is 51.3 µM (active).
Turning to `CC1C2CC(CC2C2CCCC(O)C2)C1(C)C` (stereo unspecified), the Potency result in assay [1], in assay [3], in assay [6], in assay [7] and in assay [8] was “inactive” in each case. The Potency in assay [2] was 49 µM (active); in assay [4], 43.6 µM (active); in [5] it was 43.6 µM (active); in assay [9], 49 µM (active).
For the molecule `CCCCCCOC(=O)C(C)C`, the Potency result in [1], in assay [2], in assay [3], in assay [4], in [5] and in [6] was “inactive” in each case. Moreover, the Potency result in assay [7], in [8], in assay [9] and in assay [10] was “inactive” in each case.
`C=CC(C)=CCC=C(C)C`: the Potency entry in assay [1], in assay [2], in assay [3], in assay [4], in [5] and in [6] was “inactive” throughout. Also, the Potency result in assay [7], in [8] and in [9] was “inactive” throughout.
In the case of `O=C(O)c1cccnc1C(=O)O`, the Potency result in assay [1], in [2], in assay [3], in assay [4], in assay [5] and in [6] was “inactive” in each case. The Potency entry in assay [7], in [8] and in assay [9] was “inactive” throughout.
On to `CN1CCCN=C1/C=C/c1cccs1`, for which the Potency result in assay [1], in assay [2], in assay [3], in [4], in assay [5] and in [6] was “inactive” in each case. The Potency result in assay [7], in assay [8] and in [9] was “inactive” each time.
Consider `C/C=C(\C)C(=O)OCCC(C)CCC=C(C)C` (stereo unspecified), for which the Potency entry in assay [1], in [2], in assay [3], in assay [4], in assay [5] and in assay [6] was “inactive” throughout. Moreover, the Potency entry in assay [7], in assay [8] and in assay [9] was “inactive” throughout.
In the case of `C=CCNc1nc(NCC=C)nc(N2CCN(C(c3ccc(F)cc3)c3ccc(F)cc3)CC2)n1`, the Potency result in assay [1], in assay [2], in assay [3], in [4], in assay [5] and in assay [6] was “inactive” throughout. For the same molecule, the Potency result in assay [7], in assay [8], in [9] and in [10] was “inactive” each time.
As for `CCCCCCCCCOC(C)=O`, the Potency entry in [1], in [2], in assay [3], in assay [4], in assay [5] and in assay [6] was “inactive” in each case. Further, the Potency entry in [7], in assay [8] and in [9] was “inactive” each time.
In the case of `Nc1ccc(C(=O)OCCCOC(=O)c2ccc(N)cc2)cc1`, the Potency result in assay [1], in assay [2], in assay [3], in assay [4], in assay [5] and in assay [6] was “inactive” each time. In addition, the Potency entry in assay [9] is “inactive”. Besides, the Potency in [7] and in [8] was 43.6 µM (active) in each case.
Consider `ON(Cc1ccccc1)Cc1ccccc1`, for which the Potency entry in assay [1], in assay [2], in [3], in assay [4], in assay [5] and in assay [6] was “inactive” throughout. Besides, the Potency result in [7], in assay [8] and in [9] was “inactive” in each case.
Turning to `COC(=O)c1cc(Cl)ccc1NS(=O)(=O)C(F)(F)F`, the Potency result in [1], in [2], in [3], in [4], in assay [5] and in assay [6] was “inactive” throughout. Also, the Potency entry in assay [7], in [8] and in assay [9] was “inactive” each time.
Turning to `OC(CCCN1CCCCC1)(c1ccccc1)c1ccccc1`, the Potency entry in assay [1], in assay [2], in assay [3], in assay [4], in [5] and in [6] was “inactive” each time. For the same molecule, the Potency entry in assay [7], in assay [8] and in [9] was “inactive” each time.
On to `O=C1OCCN1/N=C/c1ccc([N+](=O)[O-])o1`, for which the Potency result in assay [1], in assay [2], in assay [3], in [4], in [5] and in assay [6] was “inactive” in each case. Moreover, the Potency entry in assay [7], in assay [8], in [9] and in assay [10] was “inactive” each time.
Turning to `O=C(/C=C/c1ccccc1)OCCCc1ccccc1`, the Potency entry in assay [1], in assay [2], in assay [3], in assay [4], in assay [5] and in [6] was “inactive” each time. Besides, the Potency entry in assay [7], in assay [8], in assay [9] and in assay [10] was “inactive” in each case.
Regarding `O=Cc1c(Cl)cccc1Cl`, the Potency result in assay [1], in [2], in [3], in assay [4], in [5] and in assay [6] was “inactive” each time. In addition, the Potency result in [7], in assay [8], in assay [9] and in assay [10] was “inactive” throughout.
In the case of `CC(CCc1ccc2c(c1)OCO2)NN` (stereo unspecified), the Potency result in assay [1], in [2], in assay [3], in assay [4], in assay [5] and in assay [6] was “inactive” throughout. Besides, the Potency entry in assay [7], in assay [8], in assay [9] and in [10] was “inactive” each time.
On to `CCOC(=O)/C=C/C(=O)O`, for which the Potency entry in [1], in assay [2], in assay [3], in assay [4], in [5] and in assay [6] was “inactive” throughout. The Potency result in assay [7], in assay [8], in [9] and in assay [10] was “inactive” in each case.
On to `C=CC(=O)NCOCC(C)C`, for which the Potency result in assay [1], in [2], in assay [3], in assay [4], in [5] and in assay [6] was “inactive” each time. For the same molecule, the Potency entry in [7], in assay [8], in assay [9] and in assay [10] was “inactive” throughout.
With `CCOC(=O)c1ccccc1C`, the Potency entry in [1], in assay [2], in assay [3], in [4], in [5] and in assay [6] was “inactive” each time. Moreover, the Potency result in [7], in assay [8], in assay [9] and in assay [10] was “inactive” in each case.
As for `C[Si]1(C)O[Si](C)(C)O[Si](C)(C)O1`, the Potency result in assay [1], in assay [2], in assay [3], in assay [4], in [5] and in assay [6] was “inactive” each time. The Potency result in [7], in [8], in assay [9] and in [10] was “inactive” in each case.
Regarding `C=C(C)C(=O)OCCOC(=O)CC(C)=O`, the Potency entry in assay [1], in assay [2], in assay [3], in assay [4], in assay [5] and in [6] was “inactive” in each case. Also, the Potency result in assay [7], in assay [8], in [9] and in assay [10] was “inactive” in each case.
